Measured values reported in PubChem BioAssay AID463173 (ICCB-Longwood Screening Facility, Harvard Medical School, 2010).
Screen size: about 52,000 compounds; about 4,300 (8.3%) were called active. For the sample, actives were picked, then their nearest neighbours and some compounds at random. Values without a mark were called inactive. Cut-off read from the data, not from the text of the source: active = survival mostly below about 52% (no sharp cut-off); inactive = mostly above about 56%.

Test system: DeltatarO mutant
Experiment: S. aureus survival, RN4220 and DeltatarO strains – OD600, teichoic acid synthesis inhibitors, primary screen (AID 463173)
Conditions: S. aureus RN4220 wild type/DeltatarO growth, OD600, 18 h, hits give low values, screened at 18.75 µg/mL (by protocol)

Structure (SMILES)	survival
CCOc1cc2sc(N3CCC(C(=O)Nc4ccc(C(C)C)cc4)CC3)nc2cc1Br	75%
Cc1ccc(O)c(-c2n[nH]c3c2C(c2ccccc2F)N(Cc2ccco2)C3=O)c1 (stereo not given)	8% (active)
COc1ccccc1NC(=O)c1ccc(-c2nc(COc3ccc(C)cc3)c(C)o2)cc1	83%
N#Cc1c(-n2ncnc2-c2cccc(Cl)c2)sc2c1CCCCC2	61%
O=C(COc1ccccc1F)Nc1c(C(=O)Nc2cccc(F)c2)oc2ccccc12	75%
CCCn1c2ccccc2c2cnn(CC(=O)NCCCN3CCCCC3)c(=O)c21	94%
CCC(C)NC(=O)CSc1nc2cc3c(cc2c(=O)n1CCCCCC(=O)NCc1ccc2c(c1)OCO2)OCO3 (stereo not given)	84%
COc1ccc(-c2nc3sc(CCNC(=O)c4cc(Cl)ccc4OC)c(C)n3n2)cc1	73%
Cc1cc(=O)[nH]c2nnc(SCC(=O)Nc3ccc(OC(F)(F)F)cc3)n12	74%
Cn1c(=O)c2c(nc(SCC(=O)Nc3ccc(F)cc3)n2Cc2ccccc2F)n(C)c1=O	140%
Cc1ccc(Cl)cc1N1CCN(C(=O)Cn2ncc3c4ccccc4n(C)c3c2=O)CC1	54%
CCn1c(=O)c2cc(C(=O)N(C)c3cc(Cl)c(OC)cc3OC)sc2c2ccccc21	80%
O=C(CN1C(=O)C2CCCCN2c2ccc(C(=O)N3CCCC3)cc21)NCc1cccc(Cl)c1 (stereo not given)	68%
Cc1ccc2c(c1)c1c(c(=O)n(Cc3ccccc3)c(=O)n1CC(=O)Nc1ccccc1C)n2C	99%
COc1ccc(NC(=O)c2cc(-c3ccccc3O)no2)cc1	69%
Cc1cc(C)n(CCCO)c(=O)c1C#N	86%
Cc1noc(C)c1S(=O)(=O)Nc1ccc(C(=O)Nc2ccc(C(C)C)cc2)cc1	52% (active)
O=C(Cn1nc(-c2ccccc2)c2cnc3ccc(F)cc3c21)NC1CCCC1	102%
Cc1ccc(C)c(Nc2nnc(-c3ccc(C)c(S(=O)(=O)N4CCCCC4)c3)c3ccccc23)c1	119%
Cc1ccc(CNc2ccc(-c3nc(-c4ccccn4)no3)cc2[N+](=O)[O-])cc1	104%
Cc1cc(O)c(C(=O)c2cnc3c(c2)COc2ccccc2-3)cc1Cl	76%
COc1ccc(CNC(=O)c2ccc3c(c2)N(Cc2ccccc2C)C(=O)c2ccccc2S3=O)cc1 (stereo not given)	99%
COC(=O)c1ccc(Cn2c(SCC(=O)NCc3ccccc3)nc3ccccc32)cc1	102%

Structure (SMILES)	survival
CC(C)C(=O)Nc1ccc2nc(SCC(=O)N3CCc4ccccc43)sc2c1	97%
Cc1ccc(C)c(N(C)C(=O)CCNC(=O)Cn2cnc3ccccc3c2=O)c1	69%
CCOc1ccc(OCC)c(NC(=O)c2csc3c2CCCC3)c1	-2% (active)
COc1ccc(/C=C/C(=O)Nc2nc3n(n2)C(c2ccccc2)C=C(c2ccc(Cl)cc2)N3)cc1 (stereo not given)	77%
CCn1ccc2cc(S(=O)(=O)N3CCC(C(=O)NCc4ccc(F)cc4)CC3)ccc21	85%
CCCN1C(=O)C(Cc2nc3ccccc3c(=O)n2-c2cccc(C)c2)c2ccccc21 (stereo not given)	36% (active)
Cc1cc(C)c2nc(NCCNC(=O)C3CCCCC3)c(C#N)cc2c1	93%
COCCCNC(=O)c1cc(-c2cccnc2)nc2ccc(S(=O)(=O)N3CCC(C)CC3)cc12	113%
COc1ccc(C(=O)NCCc2nc3ccccc3[nH]2)cc1	127%
Cc1cc(C)c(NC(=O)c2cc(S(=O)(=O)NCCC3=CCCCC3)ccc2F)c(C)c1	85%
COc1cc2nc(NCCc3ccccc3)n3nc(-c4cccnc4)nc3c2cc1OC	118%
Cc1ccc2oc(-c3cccc(NC(=O)c4cccc5c(Br)cccc45)c3)nc2c1	153%
CN(C)c1ccc(C(=O)Nc2cccc(-c3nc4cccnc4s3)c2)cc1	49%
Oc1cccc(Nc2nc(-c3ccccc3)nc3ccccc23)c1	10% (active)
CCS(=O)(=O)c1ncc(Cl)c(C(=O)Nc2c(C(=O)Nc3cccc(C)c3)oc3ccccc23)n1	67%
CCN(c1ccccc1)S(=O)(=O)c1nnc(NC(=O)c2cccs2)s1	28% (active)
CCOc1ccc(CCNS(=O)(=O)c2cc(Br)cc3c2N(C(C)=O)CC3)cc1OCC	103%
CNC(=O)c1cnc2sc(N3CCC(C)CC3)nn2c1=O	78%
COc1ccc(-n2ccn(CC(=O)Nc3ccc(C)cc3C)c(=O)c2=O)cc1	79%
COc1ccc(NC(=O)c2c(NC(=O)c3ccncc3)sc3c2CCC(C(C)(C)C)C3)cc1 (stereo not given)	41% (active)
COc1cccc(CNC(=O)CCc2nnc3n(CC(C)C)c(=O)c4ccccc4n23)c1	85%
Cc1cc(C)cc(NC(=O)CSc2nc(=O)[nH]c3c2CCC3)c1	112%
O=C(c1ccc(Br)cc1)N1CCN(CCc2ccncc2)CC1	78%

Structure (SMILES)	survival
COc1ccc(Nc2nc(-c3ccccc3)c3cc(Br)ccc3n2)cc1	23% (active)
Cc1ccc(C)c(C(=O)COC(=O)CCCC(=O)Nc2cc(C(F)(F)F)ccc2Cl)c1	25% (active)
O=C1c2oc3ccc(F)cc3c(=O)c2C(c2cccc([N+](=O)[O-])c2)N1CCCN1CCOCC1 (stereo not given)	84%
Cc1ccc(N2C(=O)c3[nH]nc(-c4ccc(Cl)cc4)c3C2c2ccc(F)cc2)cc1 (stereo not given)	44% (active)
N#Cc1cc2c(nc1SCC(=O)N1CCOCC1)CCC2	97%
CCc1cccc(NC(=O)C2CCCN(S(=O)(=O)c3cccs3)C2)c1 (stereo not given)	80%
COc1cc(OC)c(NC(=O)c2noc3c2CSc2ccccc2-3)cc1Cl	69%
CN1C(=O)C(=C(C#N)C#N)c2cc(Br)ccc21	98%
COc1cc(S(=O)(=O)N2CCN(C)CC2)c(C)cc1C	78%
CCOc1ccc(N2CC(c3nc4ccccc4n3CCCOc3ccccc3OC)CC2=O)cc1 (stereo not given)	81%
COc1ccccc1CNC(=O)CN1C(=O)COc2ccc(S(=O)(=O)N3CCC(C)CC3)cc21	76%
O=C(COc1ccccc1[N+](=O)[O-])Nc1cccc(-c2nc3ccccc3s2)c1	65%
CCOC(=O)c1ccccc1Nc1cc(C)nc2nc(-c3ccco3)nn12	128%
COc1ccc(Cn2ccc3nc(C)c(C(=O)N4CCN(c5ccccc5F)CC4)cc3c2=O)cc1	63%
CCOc1ccc(C(=O)Nc2ccc(NC(=O)c3ccccc3)cc2)cc1Br	85%
CCc1cc2c(cc3c(=O)n(CC(=O)NC4CCC(C)CC4)ncn32)s1 (stereo not given)	91%
Cc1cc(C)c(NC(=O)c2nc3ccccc3nc2N2CCCCC2)c(C)c1	90%
COc1ccc(Cc2nnc(SCC(=O)N3CCCC3)o2)cc1	83%
COc1ccc(CNC(=O)CC(c2ccc(OC)c(OC)c2)N2Cc3ccccc3C2=O)cc1 (stereo not given)	87%
COc1ccc(C2=NC(C)(C)N(CC(=O)Nc3cccc(C)c3)C2=O)cc1	76%
O=C(c1ccc2c(c1)N(Cc1ccccc1F)C(=O)c1ccccc1S2(=O)=O)N1CCC(Cc2ccccc2)CC1	71%
CC(C)c1ccc(NC(=O)C2(C)Cc3ccccc3C(=O)O2)cc1 (stereo not given)	106%
CCOc1ccc(-c2cn3c(n2)sc2cc(C(=O)NCCc4ccc(OC)cc4OC)ccc23)cc1	40% (active)

Structure (SMILES)	survival
CCc1ccc(C(=O)c2cn(Cc3ccccc3)c3cc(OC)c(OC)cc3c2=O)cc1	58%
CCOC(=O)c1cc2oc(C)cc2n1CCCN1C(=O)c2ccccc2C1=O	0% (active)
CCOc1ccc(NC(=O)c2oc3ccccc3c2NC(=O)c2c(F)cccc2F)cc1	91%
CCn1c2c(c(=O)n3ncc(C(=O)Nc4ccc(F)c(Cl)c4)c13)CN(Cc1ccc(OC)cc1)CC2	17% (active)
Cc1cccc(OCCSc2nc3ccccc3n2CC(=O)N2CCCCC2)c1C	28% (active)
CCc1c(C)nc(SCC(=O)N2CCN(c3ccccc3OC)CC2)[nH]c1=O	77%
CC1CCCCN1C(=O)CSc1nc(C2CC2)nc2ccccc12 (stereo not given)	82%
CCN1CCN(c2ncc3c(n2)CCN(Cc2ccc(Br)s2)C3)CC1	76%
CCN(CC)S(=O)(=O)c1cccc(C(=O)NCc2ccccc2)c1	49%
Cc1ccc(S(=O)(=O)c2cn(C)c3cc(N4CCCC4)c(F)cc3c2=O)c(C)c1	67%
COc1cccc(NC(=O)CSc2nnc(COc3ccc(Cl)cc3)o2)c1	57% (active)
COc1ccccc1NC(=O)c1ccccc1C(=O)O	82%
CCSc1ncc(Cl)c(C(=O)N(Cc2ccccc2Cl)C2CCS(=O)(=O)C2)n1 (stereo not given)	83%
O=C(Nc1sc2c(c1C(=O)NCc1ccco1)CCCC2)c1cc(=O)c2ccccc2o1	43% (active)
Cc1cccc(-c2nn3c(=O)cc(CN4CCN(C(=O)c5ccccc5Br)CC4)nc3s2)c1	100%
Cc1ccc(S(=O)(=O)N(CCc2ccccc2)CC(=O)Nc2ccc(Br)cc2)cc1	75%
CCCOc1ccc(CNC(=O)c2cc3ccccn3n2)cc1	116%
CCOC(=O)CCCN1C(=O)CCn2nc(-c3cn(C)c4ccccc34)cc21	69%
CCCn1cnc2cc(NCc3ccc(OC)cc3OC)ccc21	64%
Cn1c(=O)oc2cc(S(=O)(=O)N3CCC(C(=O)NCc4ccccc4Cl)CC3)ccc21	125%
CCOC(=O)c1c(C)[nH]c(C)c1S(=O)(=O)N1CCC(C(=O)Nc2ccc(C)c(Cl)c2)CC1	79%
